PubChem BioAssay AID1053122 (Broad Institute, 2014)
Results with a measured potency or affinity are listed apart. Activity calls are given as the source filed them.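 The calls were made as follows: active = CTGF level falls with dose and the fitted half-maximal dose is at most twice the top valid dose; inconclusive = flat fit with 30 to 70% drop, or a poor fit; inactive = the rest.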

assay: YAP1 pathway inhibition via CTGF transcript levels, dose response, cell-based, DLD1 colon cancer, RT-qPCR, cherry-pick (AID 1053122); details: DLD1 CTGF mRNA (YAP1 pathway), 24 h; series mostly up to 26 µM; CTGF expression fold change (lower = inhibition): at the top concentration

Compound	CTGF expression fold change (lower = inhibition)
O=C(Cc1ccncc1)N1CCCCN2[C@H](CO)[C@@H](c3ccc(C#Cc4ccccc4F)cc3)[C@@H]2C1	0.409 unspecified (inactive)
COc1cccc(-c2ccc([C@@H]3[C@@H](CO)N4CCCCN(C(=O)Cc5ccncc5)C[C@@H]34)cc2)c1	0.867 unspecified (inactive)
O=C(Cc1ccncc1)N1CCCCN2[C@H](CO)[C@@H](c3ccc(C#Cc4ccccc4F)cc3)[C@H]2C1	0.661 unspecified (inactive)
O=C(Cc1ccncc1)N1CCCCN2[C@@H](CO)[C@@H](c3ccc(C#Cc4ccccc4F)cc3)[C@@H]2C1	0.834 unspecified [at 23.5 µM] (inactive)
COc1cccc(-c2ccc([C@@H]3[C@@H](CO)N4CCCCN(C(=O)Cc5ccncc5)C[C@H]34)cc2)c1	0.988 unspecified (inactive)
COc1cccc(-c2ccc([C@H]3[C@@H](CO)N4CCCCN(C(=O)Cc5ccncc5)C[C@H]34)cc2)c1	1.61 unspecified (inactive)
COc1cccc(-c2ccc([C@H]3[C@@H](CO)N4CCCCN(C(=O)Cc5ccncc5)C[C@@H]34)cc2)c1	0.966 unspecified (inactive)
COc1cccc(-c2ccc([C@@H]3[C@H](CO)N4CCCCN(C(=O)Cc5ccncc5)C[C@@H]34)cc2)c1	0.779 unspecified (inactive)
O=C(Cc1ccncc1)N1CCCCN2[C@H](CO)[C@H](c3ccc(C#Cc4ccccc4F)cc3)[C@H]2C1	1.23 unspecified (inactive)
O=C(Cc1ccncc1)N1CCCCN2[C@H](C1)[C@@H](c1ccc(C#Cc3ccccc3F)cc1)[C@@H]2CO	0.741 unspecified (inactive)
COc1cccc(-c2ccc([C@@H]3[C@H]4CN(C(=O)Cc5ccncc5)CCCCN4[C@H]3CO)cc2)c1	1.38 unspecified (inactive)
COc1cccc(-c2ccc([C@H]3[C@H](CO)N4CCCCN(C(=O)Cc5ccncc5)C[C@@H]34)cc2)c1	0.94 unspecified (inactive)
